This is part of a sample that, as a whole, favours compounds with a hit. Of some 79,000 tested, about 15% had one in any assay. A number with no mark means an inactive call. Active and inactive are the calls of the source. Cut-off read from the data, not from the text of the source: active = growth inhibition above about 70%; inactive = the rest.
Tests used:
[1] = NCI Yeast Anticancer Drug Screen. Data for the rad50 strain (AID 155);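 note: 0% = growth of vehicle-only cultures of the same strain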; settings: S. cerevisiae rad50 strain growth inhibition, stronger effect = higher value
How it was run: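 A DNA repair-deficient yeast mutant serves as the test organism; compound-induced growth inhibition is calculated against vehicle-treated cells.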

[2] = NCI Yeast Anticancer Drug Screen. Data for the mec2-1 strain (AID 157); settings: S. cerevisiae mec2-1 strain, stronger effect = higher value
How it was run: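 Vehicle-treated cultures served as reference for growth inhibition of compound-exposed mec2-1 yeast.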

[3] = NCI Yeast Anticancer Drug Screen. Data for the sgs1 mgt1 strain (AID 161);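 note: 0% = growth of cultures given vehicle only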; settings: S. cerevisiae sgs1 mgt1 strain, stronger effect = higher value
How it was run: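 Genetically altered yeast, compound exposure, growth inhibition relative to vehicle.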

[4] = NCI Yeast Anticancer Drug Screen. Data for the cln2 rad14 strain (AID 165);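 note: 0% = growth equal to vehicle treated cultures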; settings: S. cerevisiae cln2 rad14 strain, stronger effect = higher value
How it was run: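 Each compound was tested on cln2 rad14 yeast. Inhibition of growth was calculated against vehicle-exposed controls.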

[5] = NCI Yeast Anticancer Drug Screen. Data for the bub3 strain (AID 167); settings: S. cerevisiae bub3 mutant strain, stronger effect = higher value
How it was run: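 Inhibition values come from growth of compound-treated mutant yeast normalised to vehicle-treated controls.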

[6] = NCI Yeast Anticancer Drug Screen. Data for the mlh1 rad18 strain (AID 175); settings: S. cerevisiae mlh1 rad18 strain growth inhibition, stronger effect = higher value
How it was run: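 Vehicle-treated cultures served as the reference for growth inhibition in a yeast strain carrying DNA damage repair alterations exposed to each compound.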

[7] = at 5.0 µM (retest, dose inferred, filed as 0.5)
[8] = at 50.0 µM (retest, dose inferred, filed as 5.0)

SMILES	growth inhibition [1, 7]	growth inhibition [1, 8]	growth inhibition ([1]; at 50.0 µM)	growth inhibition [2, 7]	growth inhibition [2, 8]	growth inhibition ([2]; at 50.0 µM)	growth inhibition [3, 7]	growth inhibition [3, 8]	growth inhibition ([3]; at 50.0 µM)	growth inhibition [4, 7]	growth inhibition [4, 8]	growth inhibition ([4]; at 50.0 µM)	growth inhibition [5, 7]	growth inhibition [5, 8]	growth inhibition ([5]; at 50.0 µM)	growth inhibition [6, 7]	growth inhibition [6, 8]	growth inhibition ([6]; at 50.0 µM)
CC[n+]1cnc(N)c2c(-c3ccc(Cl)cc3)cn(-c3ccc(C)cc3)c21	-2%	98% (active)	93.1% (active)	-4%	99% (active)	95.5% (active)	-6%	99% (active)	97.9% (active)	-6%	98% (active)	46.9%	-1%	98% (active)	80.3% (active)	-3%	98% (active)	97.8% (active)
Oc1ccc(CC2CCC(O)CC2)cc1 (centres undefined)	-169%	-33%	50.5%	-61%	-33%	28.6%	-66%	-54%	22.6%	-59%	-43%	45%	-76%	-24%	46.6%	-121%	-78%	24.2%
CC(O)CCCOC(c1ccccc1)(c1ccccc1)c1ccccc1 (centres undefined)	19%	97% (active)	86.5% (active)	9%	97% (active)	83.8% (active)	17%	95% (active)	80.8% (active)	15%	94% (active)	82.7% (active)	28%	93% (active)	80.5% (active)	19%	96% (active)	84.4% (active)
O=C(O)C1(Cc2ccc3c(c2)CCC3)Cc2ccccc2C1	18%	18%	90.3% (active)	-7%	-7%	91.9% (active)	15%	15%	88.5% (active)	5%	5%	89% (active)	-6%	-6%	90% (active)	3%	3%	86.8% (active)
C=C1C(=O)C23CC[C@H]4C(C)(CCC[C@]4(C)C(=O)O)[C@@H]2CCC1C3 (some centres undefined)	94% (active)	99% (active)	90.5% (active)	96% (active)	99% (active)	93.7% (active)	93% (active)	99% (active)	93% (active)	72% (active)	99% (active)	88.3% (active)	95% (active)	99% (active)	92% (active)	97% (active)	99% (active)	92.7% (active)
CC1C(O)Oc2cc3c(cc2C1c1ccccc1O)OCO3 (centres undefined)	-10%	77% (active)	61.8%	-41%	84% (active)	32.1%	-33%	40%	56.5%	20%	87% (active)	69.7%	25%	84% (active)	38.6%	-13%	90% (active)	54.5%
[Fe+2].c1cc[cH-]c1.c1ccc(-c2ccc[cH-]2)cc1	-4%	29%	7.6%	-2%	32%	23.3%	-6%	47%	-9.4%	1%	16%	16.9%	0%	41%	74.7% (active)	1%	24%	19%
CCCCCN(CCCCC)CCNc1ccc(C)c2sc3ccccc3c(=O)c12	2%	96% (active)	98.6% (active)	7%	97% (active)	97.3% (active)	17%	97% (active)	98.2% (active)	5%	93% (active)	95.7% (active)	7%	97% (active)	96.8% (active)	9%	97% (active)	97% (active)
COc1ccc(C(CC(=O)c2ccc(C)cc2)Sc2ccccc2N)cc1 (centres undefined)	46%	51%	-9.65%	52%	52%	4.5%	-16%	26%	26.5%	44%	40%	-15.2%	36%	17%	27.5%	35%	50%	8.35%
O=S1(=O)c2ccccc2C(=NO)c2ccccc21	-5%	-9%	-7.95%	-3%	-26%	13.2%	-7%	-21%	-15.4%	3%	0%	66%	-1%	-17%	7.7%	-3%	-21%	-3.55%
Cc1[nH]c2ccccc2c1SCc1ccccc1	-5%	99% (active)	99.2% (active)	2%	100% (active)	99.7% (active)	0%	100% (active)	99.5% (active)	-2%	99% (active)	99.3% (active)	-6%	99% (active)	99.5% (active)	-7%	98% (active)	99.3% (active)
CC(/C=C1\CCC(CN(C)C)C1=O)c1cccc(Br)c1 (centres undefined)	-11%	97% (active)	93.8% (active)	-1%	99% (active)	94% (active)	5%	97% (active)	93.5% (active)	16%	98% (active)	92.2% (active)	18%	99% (active)	92.7% (active)	7%	98% (active)	91.6% (active)
CN(C)c1ccc(/C=C(/NC(=O)c2ccccc2)c2nc3ccc(Cl)cc3[nH]2)cc1	16%	16%	64.7%	6%	6%	68.3%	-2%	-2%	67.2%	16%	16%	60.5%	-8%	-8%	71.5% (active)	-25%	-25%	73.8% (active)
CCOC(=O)c1ccc(O)c(OC)c1	-2%	10%	2%	7%	3%	1.5%	3%	2%	-18.6%	-5%	5%	-13.8%	61%	93% (active)	90.2% (active)	-3%	0%	-7.1%
O=S(=O)(Nc1nccs1)c1ccc(N=Cc2cn(Cc3ccccc3)c3ccccc23)cc1	3%	53%	82.3% (active)	-3%	7%	36.4%	3%	57%	85.9% (active)	9%	11%	27.4%	1%	8%	9.5%	5%	38%	52.4%
O=C(CC(c1ccccc1)c1ccccc1)NCCCCN1CCCCCCC1	27%	89% (active)	12%	19%	96% (active)	-9%	25%	94% (active)	22.9%	2%	90% (active)	89.7% (active)	5%	93% (active)	26.4%	16%	93% (active)	19.4%
CC[O-].CC[O-].[O-]c1ccccc1C=Nc1ccccc1.[O-]c1ccccc1C=Nc1ccccc1.[Ti+4]	23%	23%	50.5%	22%	22%	14.8%	12%	12%	19.8%	13%	13%	29.9%	12%	12%	19.9%	23%	23%	19.9%
O=[N+]([O-])c1ccc(-c2nc3c(o2)CCC3)cc1	-85%	-83%	9.15%	-15%	-15%	-2.9%	-22%	-22%	6.4%	-57%	-62%	25.1%	-72%	-82%	-4.6%	-92%	-61%	3.25%

From PubChem BioAssay (NCI)
